# Records with an inconclusive call do not appear. Entries that show only a call come without a potency. A number with no mark means an inactive call. The source made the active and inactive calls. The call rests on the fitted dose curve; in most records, active means well fitted cell-killing curve with a large enough effect; inconclusive means small, poorly fitted or top-dose-only effect; inactive means no such curve, though single readings can be large or run the other way.
# Assay: qHTS of pediatric cancer cell lines to identify multiple opportunities for drug repurposing: Primary screen for Rh41 cells (AID 1347108); further: nearly all actives have a fitted effect of over 70% in size;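 on activity change, negative = cytotoxic: luminescence drop marks cytotoxic hits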
# Details: Rh41 rhabdomyosarcoma viability, CellTiter-Glo luminescence, 48 h; series mostly up to 46 µM
# Excerpt: Drug repurposing or repositioning has been offered as a strategy for drug development in oncology programs. This approach has special potential for childhood cancers and other rare or orphan diseases, where the expected return on new drug development has been a disincentive to pharmaceuticals. […] In this project we exploit the poly-pharmacology of drugs to discover new indications via phenotypic screening of a panel of 19 well-characterized cell lines derived from solid tumors seen in children and adolescents. The goal is to identify approved drugs with previously unrecognized anticancer properties that has the potential to reveal new mechanisms and biological processes involved in carcinogenesis or drug resistance. We employed a titration-based paradigm (quantitative high-throughput screening or qHTS), where all compounds were tested at multiple concentrations for their effect on cell viability. Concentration-response curves (CRCs) were derived directly from the primary screen, and both potency and efficacy values were used to identify compounds with robust bioactivity profiles. We screened the NIH Chemical Genomics Center (NCGC) Pharmaceutical Collection (NPC) and Mechanism Interrogation Plate (MIPE) small molecule collections of approved and investigational compounds against these cell lines; and measured metabolically active cells after 48 hours of compound treatment as a proxy for cell viability. […] Assay Submitter: Nathalia J. Martinez, National Center for Advancing Translational Sciences, National Institutes of Health, Rockville, MD, USA; email: natalia.martinez@nih.gov Shen, M et al. Quantitative high-throughput phenotypic screening of pediatric cancer cell lines identifies multiple opportunities for drug repurposing. Oncotarget 2017 Dec 19;9(4):4758-4772. PMID 29435139.
# The cells were obtained from University of North Carolina (UNC), Pediatric Preclinical Testing Program (PPT), and Coriell Institute (CI). qHTS cell viability assay: Cells were assayed in growth media at a density of 500-1,000 cells/well. Five microliters of cells were dispensed into 1,536-well, white, solid-bottom, TC-treated plates (Greiner Bio One) using a multidrop dispenser and incubated at 37 degrees C, 5% CO2, under a humidified atmosphere for 5 hours. Twenty-three nanoliters of compounds and controls (neutral control DMSO or positive control bortezomib at final concentration of 2.3 µM) were subsequently transferred by Kalypsys pintool. For primary screens, the MIPE collection was tested at 11-point dilutions (final concentrations range from 0.78 nM to 46 µM) and the NPC collection at 8-point dilutions (final concentrations range from 0.59 nM to 46 µM). Compounds tested in follow-up screens were assayed at 11-point dilutions. Cells were incubated for 48 hours, followed by addition of 3 µL of CellTiter-Glo (Promega). After a 15 min incubation at room temperature, samples were analyzed for luminescence intensity using a ViewLux High-throughput CCD imager equipped with clear filters.
# Potency means the concentration at half of the fitted maximal effect.
SMILES,Potency,"activity change, negative = cytotoxic"
Cc1ccc(O)c(-n2nc3ccccc3n2)c1,inactive,–
O=C(O)Cc1cccc(-c2cc(CCCCCCc3ccc(O[C@H]4O[C@H](CO)[C@@H](O)[C@H](O)[C@@H]4O)c(-c4cccc(CC(=O)O)c4)c3)ccc2O[C@H]2O[C@H](CO)[C@@H](O)[C@H](O)[C@@H]2O)c1,–,21.7% [at 0.597 µM]
CN(C)c1ccc(N=NS(=O)(=O)O)cc1,inactive,–
CCCCCCCCCCCC(=O)[O][Sn]([CH2]CCC)([CH2]CCC)[O]C(=O)CCCCCCCCCCC,inactive,–
Nc1ccc(C(=O)O)c(O)c1,inactive,–
Nc1ccc([N+](=O)[O-])cc1O,inactive,–
CC1(C)S[C@@H]2[C@H](NC(=O)[C@H](N)c3ccccc3)C(=O)N2[C@H]1C(=O)O,inactive,–
CN1CC(=O)N/C1=N/C(=O)Nc1cccc(Cl)c1,inactive,–
CN(C)CCn1nnnc1SCC1=C(C(=O)O)N2C(=O)[C@@H](NC(=O)Cc3csc(N)n3)[C@H]2SC1,inactive,–
N=C1N=C(N)c2cc3ccccc3cc21,30.6 µM (active),–
N=C(N)N,inactive,–
O=C(OCc1ccccc1)c1ccccc1,inactive,–
CCCCCCCCCCCCCCCC(=O)OC(C)C,inactive,–
CC(C(=O)O)c1ccc(C(=O)c2ccccc2)s1 (stereo not given),inactive,–
O=C(CCN1CCN(CCO)CC1)N1c2ccccc2Sc2ccc(C(F)(F)F)cc21,inactive,–
CC(=O)SCC(CC(=O)c1ccc(C)cc1)C(=O)O (stereo not given),inactive,–
O=C(O)Cc1ccc(-c2ccccc2)cc1,inactive,–
CC(C)OC(=O)c1cc(C(=O)OC(C)C)cc([N+](=O)[O-])c1,inactive,–
O=C(O)/C=C\C(=O)O,inactive,–
O=C(CS)Nc1ccccc1,21.1 µM (active),–

SMILES,Potency,"activity change, negative = cytotoxic"
S=c1[nH]c2ccccc2s1,inactive,–
CC(N)C(=O)OC(C)(C)Cc1ccc(Cl)cc1 (stereo not given),inactive,–
Cc1ccc2c(n1)Oc1ccc(C(C)C(=O)OCC(=O)N(C)C)cc1C2 (stereo not given),inactive,–
Clc1ccccc1-c1nc(-c2ccncc2)no1,inactive,–
CN(C)c1ccc(C(=C2C=CC(=[N+](C)C)C=C2)c2ccccc2)cc1,0.0944 µM (active),–
CC(C(=O)O)c1ccc2c(c1)[nH]c1ccc(Cl)cc12 (stereo not given),inactive,–
COc1ccnc2c1CCCCC2S(=O)c1nc2ccccc2[nH]1 (stereo not given),inactive,–
CC(C)(C)c1nnc(NS(=O)(=O)c2ccc(N)cc2)s1,inactive,–
COC(=O)C1=C(C)NC(C)=C(C(=O)OCC(C)=O)C1c1ccccc1[N+](=O)[O-] (stereo not given),inactive,–
Cc1[nH]cnc1CN1CCc2c(c3ccccc3n2C)C1=O,inactive,–
COc1ccc(-c2cc(=S)ss2)cc1,inactive,–
CO[C@@]1(NC(=O)Cc2cccs2)C(=O)N2C(C(=O)O)=C(COC(N)=O)CS[C@@H]21,inactive,–
NC(=O)C(c1ccccc1)(c1ccccc1)[C@@H]1CCN(CCc2ccc3c(c2)CCO3)C1,inactive,–
CN(C)[C@@H]1C(=O)C(C(=O)NCN2CCCC2)=C(O)[C@@]2(O)C(=O)C3=C(O)c4c(O)cccc4[C@@](C)(O)C3C[C@@H]12 (stereo not given in full),inactive,–
CC(=O)c1ccc(OCC(=O)N2CCCCC2)cc1,inactive,–
CCOC(=O)c1ccccc1O,inactive,–
CCCCCCOc1ccccc1C(N)=O,inactive,–
Cc1c(Nc2ncccc2C(=O)O)cccc1C(F)(F)F,inactive,–
CCCCCCCCCCCCCCCCCC(=O)O,inactive,–
O=C(O)Cc1ccc2c(c1)C(=O)c1ccccc1CO2,inactive,–
